From PubChem BioAssay
The source made the active and inactive calls.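 The calls were made as follows, unless noted: active = fluorescence slope after compound addition differing from the mean of all screened samples at 99.7% confidence, in either direction; inactive = the rest.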

Legend:
[1] = inhibitors of TNFa-induced NFkB p65 translocation, primary screen, imaging, HUVEC, MLSMR starter and 10KST1 sets (AID 438;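 active = inhibition above 20% together with a positive visual image hit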;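 also: compound added about 3h40 before a 20 min TNFalpha stimulation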;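 as to inhibition: signal is the nuclear over cytoplasmic p65 intensity ratio per well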); conditions: HUVEC TNFa-induced p65 nuclear translocation; cell count: measured here: nuclei count (cytotoxicity indicator), at 2.08 µM; inhibition: at 2 µM, stronger effect = higher value, 0% TNFa-plus-vehicle, 100% no-TNFa wells
[2] = inhibitors of mutant huntingtin aggregation, primary screen, imaging, exon1htt(103Q)mCFP cells, high-content imaging (AID 483;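 active = visual image review flags a hit and inhibition of aggregation exceeds 20%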;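 also: compound exposure lasted 3 days before fixation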;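 as to nuclei count: percent of the per-plate median nuclei count of sample wells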); conditions: exon1htt(103Q)mCFP cell line, aggregate imaging, at 2 µM; inhibition of aggregation: stronger effect = higher value; nuclei count: measured here: cell count, toxicity
[3] = inhibitors of E-selectin induction by TNFa, primary screen, imaging, HUVEC, immunofluorescence, MLSMR starter and 10KST1 sets (AID 487;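 active = visually confirmed hit in the image check and inhibition above 20%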;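 as to inhibition: signal is fraction of cell area covered by stained E-selectin grains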;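 as to nuclei count: 100% = median nuclei count of all wells on the same plate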); conditions: HUVEC TNFalpha-induced E-selectin immunofluorescence imaging, at 2 µM; inhibition: stronger effect = higher value; nuclei count: measured here: cell number, toxicity
[4] = biological target: Voltage-gated potassium channel subunit beta-2 (Rattus norvegicus) (UniProt P62483); experiment: KvBeta enzyme negative modulators, primary screen, biochemical, NADPH fluorescence (AID 622;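 active = fluorescence slope higher than the sample average by over 3 SD, cut at about -0.22 in these data, passing the limit was not always enough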;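 also: slope of raw intensity against log time taken from 70 to 1610 s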); conditions: recombinant KvBeta, 4-cyanobenzaldehyde reduction, at 10 µM, stronger effect = higher value
[5] = biological target: Voltage-gated potassium channel subunit beta-2 (Rattus norvegicus) (UniProt P62483); experiment: KvBeta positive modulators, primary screen, biochemical, NADPH fluorescence (AID 623;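 active = NADPH fluorescence slope more negative than the mean of all samples by about 3 SD, 99.7% confidence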;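 also: fluorescence intensity change per second fitted from 20 to 320 s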); conditions: Recombinant KvBeta, NADPH fluorescence decrease slope, 10 min; at 10 µM; stronger effect = lower value
[6] = biological target: Alpha-2C adrenergic receptor (Homo sapiens) (UniProt P18825); experiment: modulators of alpha2C/GIRK thallium flux, primary screen, cell-based, HEK293 alpha2C/GIRK1/2 (AID 624); conditions: thallium flux BTC fluorescence, at 10 µM, actives lie on both sides;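 also: slope of fluorescence ratio to pre-addition baseline per second over 15 to 24 s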
[7] = inhibitors of Sendai virus-induced IRF3 signaling, primary screen, TLR/RLR signaling modifier project, cell-based, Sendai virus stimulus, luciferase, 10K MLSCN set (AID 602276;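 active = inhibition at or above 50% at 10 µM; inactive = inhibition below 50%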;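 also: firefly luciferase from ISG56 promoter only with Renilla not read in this screen; 0% = Sendai virus plus DMSO and 100% = medium plus DMSO without virus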); conditions: HEK293 RL24 IRF3 luciferase reporter, at 10 µM, stronger effect = higher value
[8] = inhibitors of poly I:C-induced TLR3 signaling, primary screen, cell-based, poly I:C stimulus, luciferase, 10K MLSCN set (AID 602277;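 active = inhibition of the reporter signal at or above 50%; inactive = inhibition below 50%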); conditions: HEK293-TLR3 RL24 IRF3 luciferase reporter, at 10 µM, stronger effect = higher value

Sequence of Voltage-gated potassium channel subunit beta-2 (Rattus norvegicus) (P62483 whole entry, looked up): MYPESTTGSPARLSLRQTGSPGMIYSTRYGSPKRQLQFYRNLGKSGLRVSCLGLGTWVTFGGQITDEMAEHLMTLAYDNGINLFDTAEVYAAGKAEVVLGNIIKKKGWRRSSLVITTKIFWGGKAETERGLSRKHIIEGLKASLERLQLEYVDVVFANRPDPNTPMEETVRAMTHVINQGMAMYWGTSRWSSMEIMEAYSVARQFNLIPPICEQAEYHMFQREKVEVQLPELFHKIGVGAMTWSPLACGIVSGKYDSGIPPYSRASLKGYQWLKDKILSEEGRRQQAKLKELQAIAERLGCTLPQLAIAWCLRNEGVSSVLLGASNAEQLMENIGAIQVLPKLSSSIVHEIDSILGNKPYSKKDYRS
Sequence of Alpha-2C adrenergic receptor (Homo sapiens) (P18825 whole entry, looked up): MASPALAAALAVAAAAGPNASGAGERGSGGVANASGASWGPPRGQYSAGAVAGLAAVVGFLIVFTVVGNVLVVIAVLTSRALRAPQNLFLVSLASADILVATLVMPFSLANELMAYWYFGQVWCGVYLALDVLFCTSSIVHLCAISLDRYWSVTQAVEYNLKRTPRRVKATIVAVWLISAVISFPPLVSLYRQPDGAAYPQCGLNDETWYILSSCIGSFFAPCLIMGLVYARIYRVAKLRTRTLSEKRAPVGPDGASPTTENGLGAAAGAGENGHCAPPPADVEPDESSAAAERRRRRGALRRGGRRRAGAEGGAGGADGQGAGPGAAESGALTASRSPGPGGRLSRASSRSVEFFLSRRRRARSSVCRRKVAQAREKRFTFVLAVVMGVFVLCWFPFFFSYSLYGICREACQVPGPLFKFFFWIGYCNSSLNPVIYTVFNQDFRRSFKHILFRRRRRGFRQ

C=CCn1c(COc2ccc(Cl)cc2)nnc1SCC(=O)N1CC(=O)Nc2ccccc21
cell count [1]: 315
inhibition [1]: 1.9% (inactive)
inhibition of aggregation [2]: -0.9% (inactive)
nuclei count [2]: 104%
inhibition [3]: -6.5% (inactive)
nuclei count [3]: 110%
fluorescence slope [4]: -0.425 (inactive)
NADPH fluorescence slope [5]: -2.1e-05 (inactive)
slope [6]: 0.00537 (inactive)
inhibition [7]: 3.41% (inactive)
inhibition [8]: 4.64% (inactive)

CCOC(=O)N1CCN(C(c2ccc(Cl)cc2)c2sc3nc(C)nn3c2O)CC1 (centres undefined)
cell count [1]: 709
inhibition [1]: -8% (inactive)
inhibition of aggregation [2]: 0.3% (inactive)
nuclei count [2]: 104%
inhibition [3]: -25% (inactive)
nuclei count [3]: 106%
fluorescence slope [4]: -0.412 (inactive)
NADPH fluorescence slope [5]: -3.7e-05 (inactive)
slope [6]: 0.00503 (inactive)
inhibition [7]: 9.66% (inactive)
inhibition [8]: 19.5% (inactive)

Cc1ccc2cc3cc(C(=O)N4CC(C)CC(C)C4)oc3nc2c1 (centres undefined)
cell count [1]: 654
inhibition [1]: -3.9% (inactive)
inhibition of aggregation [2]: 14.3% (inactive)
nuclei count [2]: 86.4%
inhibition [3]: -77% (inactive)
nuclei count [3]: 110%
fluorescence slope [4]: -0.597 (inactive)
NADPH fluorescence slope [5]: 7.7e-06 (inactive)
slope [6]: 0.00635 (inactive)
inhibition [7]: 2.56% (inactive)
inhibition [8]: -64.4% (inactive)

Cc1cc(C)c2c(CC(=O)NCc3ccco3)coc2c1
cell count [1]: 262
inhibition [1]: 5.7% (inactive)
inhibition of aggregation [2]: 23.9% (inactive)
nuclei count [2]: 74.9%
inhibition [3]: 34.3% (inactive)
nuclei count [3]: 60.6%
fluorescence slope [4]: -0.324 (inactive)
NADPH fluorescence slope [5]: 4e-05 (inactive)
slope [6]: 0.00608 (inactive)
inhibition [7]: 10.9% (inactive)
inhibition [8]: 21.2% (inactive)

CCOC(=O)Cn1c(CCC(=O)O)ccc1-c1ccc(F)cc1
cell count [1]: 584
inhibition [1]: -5% (inactive)
inhibition of aggregation [2]: -12.4% (inactive)
nuclei count [2]: 98.2%
inhibition [3]: -54.4% (inactive)
nuclei count [3]: 97.7%
fluorescence slope [4]: -0.548 (inactive)
NADPH fluorescence slope [5]: -2.7e-05 (inactive)
slope [6]: 0.00704 (inactive)
inhibition [7]: 15.5% (inactive)
inhibition [8]: 39.4% (inactive)

O=P(O)(CCc1ccccc1)CN1CCCCC1
cell count [1]: 446
inhibition [1]: -6.3% (inactive)
inhibition of aggregation [2]: -8.7% (inactive)
nuclei count [2]: 100%
inhibition [3]: -137% (inactive)
nuclei count [3]: 108%
fluorescence slope [4]: -0.419 (inactive)
NADPH fluorescence slope [5]: 5e-05 (inactive)
slope [6]: 0.00723 (inactive)
inhibition [7]: -8.42% (inactive)
inhibition [8]: -0.191% (inactive)

Cc1ccc2[nH]c3c(c2c1)CCc1cn[nH]c1-3
cell count [1]: 410
inhibition [1]: 5.1% (inactive)
inhibition of aggregation [2]: -4.7% (inactive)
nuclei count [2]: 71.7%
inhibition [3]: 27.4% (inactive)
nuclei count [3]: 105%
fluorescence slope [4]: -0.481 (inactive)
NADPH fluorescence slope [5]: -1.8e-05 (inactive)
slope [6]: 0.00393 (inactive)
inhibition [7]: -22.4% (inactive)
inhibition [8]: -73.4% (inactive)

Cc1cc(C)cc(C(=O)N2CCC(C(N)=O)CC2)c1
cell count [1]: 706
inhibition [1]: -3.5% (inactive)
inhibition of aggregation [2]: -33.2% (inactive)
nuclei count [2]: 109%
inhibition [3]: -54.3% (inactive)
nuclei count [3]: 122%
fluorescence slope [4]: -0.297 (inactive)
NADPH fluorescence slope [5]: -4.1e-05 (inactive)
slope [6]: 0.00604 (inactive)
inhibition [7]: 13.6% (inactive)
inhibition [8]: 20.8% (inactive)

CC(C)C(NC(=O)OCc1ccccc1)C(=O)OCC(=O)NCc1ccco1 (centres undefined)
cell count [1]: 511
inhibition [1]: -2.9% (inactive)
inhibition of aggregation [2]: -14.8% (inactive)
nuclei count [2]: 114%
inhibition [3]: 7.4% (inactive)
nuclei count [3]: 119%
fluorescence slope [4]: -0.366 (inactive)
NADPH fluorescence slope [5]: 2.2e-05 (inactive)
slope [6]: 0.00253 (inactive)
inhibition [7]: 0.314% (inactive)
inhibition [8]: 5.27% (inactive)
